# In ChEMBL document CHEMBL4513146, “CO-ADD screening of Karazin Kharkiv National University (Ukraine) compounds”:
# Entries with a potency or affinity are not part of this list.
# What was measured:
# Klebsiella pneumoniae = conditions: Concentration 32 ug.mL-1;; ASSAY_TEST Inhibition of Bacterial Growth; detection method Absorption (OD600); MEDIA CAMHB; plate type 384well; NBS; CORNING #3640; time 18 hr
# Candida albicans = conditions: Concentration 32 ug.mL-1; ASSAY_TEST Inhibition of Fungal Growth; detection method Absorption (OD530)
# Cryptococcus neoformans = conditions: Concentration 32 ug.mL-1; ASSAY_TEST Inhibition of Fungal Growth; detection method Resazurin; Absorption (OD600-OD570); plate type 384well; NBS; CORNING #3640
smiles,measurement,setting,value
CCOc1ccc(NC(=O)Cn2nc3c(SCc4ccc(Cl)cc4)nccn3c2=O)cc1,Inhibition,Klebsiella pneumoniae,5.7%
same,Inhibition,Candida albicans,17.72%
same,Inhibition,Cryptococcus neoformans,-25.81%
O=C(Cn1nc2c(SC3CCCCC3)nccn2c1=O)Nc1ccc(Br)cc1,Inhibition,Klebsiella pneumoniae,6.54%
same,Inhibition,Candida albicans,6.38%
same,Inhibition,Cryptococcus neoformans,-23.31%
CC(C)c1nnc2c(SCC(=O)N3CCN(c4ccccc4F)CC3)nc3ccccc3n12,Inhibition,Klebsiella pneumoniae,4.71%
same,Inhibition,Candida albicans,-5.14%
same,Inhibition,Cryptococcus neoformans,-28.6%
CCc1nnc2c(=O)n(CC(=O)Nc3ccc(Br)cc3F)c3ccccc3n12,Inhibition,Klebsiella pneumoniae,8.6%
same,Inhibition,Candida albicans,6.85%
same,Inhibition,Cryptococcus neoformans,-13.86%
Cc1ccc(NC(=O)CSc2nnc3c(=O)n(-c4ccc(C)c(C)c4)ccn23)c(Cl)c1,Inhibition,Klebsiella pneumoniae,12.06%
same,Inhibition,Candida albicans,0.25%
same,Inhibition,Cryptococcus neoformans,-10.04%
COc1ccc(-c2cc3c4nnc(CCC(=O)NCc5ccc(OC)cc5OC)n4ccn3n2)cc1,Inhibition,Klebsiella pneumoniae,15.27%
same,Inhibition,Candida albicans,2.37%
same,Inhibition,Cryptococcus neoformans,-17.34%
CCOc1ccc(C(=O)CSc2nnc3c(=O)n(-c4cccc(OC)c4)ccn23)cc1,Inhibition,Klebsiella pneumoniae,2.62%
same,Inhibition,Candida albicans,7.56%
same,Inhibition,Cryptococcus neoformans,-12.78%
CCC(C)NC(=O)CSc1nnc2c(=O)n(Cc3ccc(F)cc3)ccn12 (centres undefined),Inhibition,Klebsiella pneumoniae,6.96%
same,Inhibition,Candida albicans,1.05%
same,Inhibition,Cryptococcus neoformans,-22.53%
Cc1cc2nn(CC(=O)Nc3ccc4c(c3)OCCO4)c(=O)n2c(Nc2ccccc2C)n1,Inhibition,Klebsiella pneumoniae,6.73%
same,Inhibition,Candida albicans,7.15%
same,Inhibition,Cryptococcus neoformans,-3.99%
O=S(=O)(c1ccc2nncn2c1)N(Cc1cc(F)cc(F)c1)c1cccc(F)c1,Inhibition,Klebsiella pneumoniae,11.98%
same,Inhibition,Candida albicans,2.7%
same,Inhibition,Cryptococcus neoformans,-8.32%
CCOC(=O)c1ccccc1NC(=O)Cn1nc2c3sc(N4CCCC4)nc3ncn2c1=O,Inhibition,Klebsiella pneumoniae,9.28%
same,Inhibition,Candida albicans,9.32%
same,Inhibition,Cryptococcus neoformans,-6%
CCCn1c(=O)c2sccc2n2c(=O)n(CC(=O)c3cccc(OC)c3)nc12,Inhibition,Klebsiella pneumoniae,7.12%
same,Inhibition,Candida albicans,6.53%
same,Inhibition,Cryptococcus neoformans,-27.27%
Cc1ccccc1Oc1nccn2c(=O)n(CC(=O)Nc3ccc(F)cc3F)nc12,Inhibition,Klebsiella pneumoniae,11.95%
same,Inhibition,Candida albicans,-0.38%
same,Inhibition,Cryptococcus neoformans,-8.47%
Cc1ccc(-c2ccc3nnc(CCC(=O)NCc4cccc(Br)c4)n3n2)cc1C,Inhibition,Klebsiella pneumoniae,-2.24%
same,Inhibition,Candida albicans,4.88%
same,Inhibition,Cryptococcus neoformans,-4.39%
Cc1ccc(C)c(CSc2nnc3c(=O)n(-c4ccc(F)c(F)c4)ccn23)c1,Inhibition,Klebsiella pneumoniae,-0.25%
same,Inhibition,Candida albicans,0.45%
same,Inhibition,Cryptococcus neoformans,-4.36%
O=C(Cn1nc2c(=O)n(-c3ccc(Br)cc3)ccn2c1=O)Nc1ccc(F)cc1F,Inhibition,Klebsiella pneumoniae,7.12%
same,Inhibition,Candida albicans,0.41%
same,Inhibition,Cryptococcus neoformans,-12.15%
COc1ccc(NC(=O)CSc2nnc3c(=O)n(-c4ccccc4)ccn23)cc1OC,Inhibition,Klebsiella pneumoniae,12.94%
same,Inhibition,Candida albicans,3.46%
same,Inhibition,Cryptococcus neoformans,-16.1%
Cc1ccc(Cn2c(=O)c3ccccc3n3c(=O)n(CC(=O)Nc4ccc5c(c4)OCCO5)nc23)cc1,Inhibition,Klebsiella pneumoniae,10.7%
same,Inhibition,Candida albicans,0.1%
same,Inhibition,Cryptococcus neoformans,-21.97%
CCc1cccc(NC(=O)Cn2nc3ccc(SC(C)C)nn3c2=O)c1,Inhibition,Klebsiella pneumoniae,7.23%
same,Inhibition,Candida albicans,12.21%
same,Inhibition,Cryptococcus neoformans,-12.08%
CCC(Sc1nnc2c(=O)n(-c3cccc(OC)c3)ccn12)C(=O)Nc1cc(C)ccc1C (centres undefined),Inhibition,Klebsiella pneumoniae,11.08%
same,Inhibition,Candida albicans,1.67%
same,Inhibition,Cryptococcus neoformans,-10.57%
O=C(Cn1nc2c(N3CCOCC3)nccn2c1=O)NCc1cccc(C(F)(F)F)c1,Inhibition,Klebsiella pneumoniae,8.39%
same,Inhibition,Candida albicans,5.12%
same,Inhibition,Cryptococcus neoformans,-4.87%
CCc1nnc2c(S(=O)(=O)N(Cc3cccc(OC)c3)c3cccc(C)c3)cccn12,Inhibition,Klebsiella pneumoniae,0.84%
same,Inhibition,Candida albicans,7.06%
same,Inhibition,Cryptococcus neoformans,-5.34%
Cc1ccc(-c2cc3c4nnc(SCC(=O)Nc5ccccc5Br)n4ccn3n2)cc1,Inhibition,Klebsiella pneumoniae,5.31%
same,Inhibition,Candida albicans,5.08%
same,Inhibition,Cryptococcus neoformans,-35.04%
CCCCOc1ccc(-c2cc3c4nnc(SCC(=O)N(C)c5ccc(F)cc5)n4ccn3n2)cc1,Inhibition,Klebsiella pneumoniae,3.98%
same,Inhibition,Candida albicans,15.18%
same,Inhibition,Cryptococcus neoformans,-9.29%
CCOc1ccc(-n2ccn3c(SCC(=O)Nc4cccc(Cl)c4)nnc3c2=O)cc1,Inhibition,Klebsiella pneumoniae,10.12%
same,Inhibition,Candida albicans,2.64%
same,Inhibition,Cryptococcus neoformans,-5.2%
CCc1nnc2c(SCC(=O)Nc3cccc(C(C)=O)c3)nc3ccccc3n12,Inhibition,Klebsiella pneumoniae,17.43%
same,Inhibition,Candida albicans,-0.1%
same,Inhibition,Cryptococcus neoformans,-10.94%
Cc1ccc(C)c(NC(=O)Cn2nc3c4cc(-c5ccc(C)c(C)c5)nn4ccn3c2=O)c1,Inhibition,Klebsiella pneumoniae,5.73%
same,Inhibition,Candida albicans,-1.76%
same,Inhibition,Cryptococcus neoformans,-22.88%
Cc1cc(C)c(NC(=O)Cn2nc3ccc(SCc4ccc(Cl)cc4)nn3c2=O)c(C)c1,Inhibition,Klebsiella pneumoniae,3.59%
same,Inhibition,Candida albicans,6.58%
same,Inhibition,Cryptococcus neoformans,-25.9%
